Tgondii IFNg: inhibitors of Toxoplasma gondii growth with IFN-gamma | AID 1259416 | activity change, negative = inhibition, % (test concentration not listed) | hit rate 3.8% among 69,000 | Toxoplasma gondii growth in IFN-gamma-treated host cells; hits give low values; in the data active = activity change below about -70%, passing the limit was not always enough;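 also: host cells are HeLa cells infected with Toxoplasma gondii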
Starred values were filed as active, the others as inactive; ! = repeats disagree. This excerpt belongs to a sample that is enriched for hits.

SMILES | Tgondii IFNg
O=C(Nc1ccc2c(c1)OCO2)c1cc2cccnc2n(Cc2ccccc2F)c1=O | 158.7
CCN(CC)C(C)C(=O)c1ccccc1 (stereo not given) | 20.7
CCOc1ccc(/C=C/C(=O)C2C(=O)NC34CCCCC3C2c2ccccc2O4)cc1OC (stereo not given) | -79.5*
O=C(NC1CCCCCC1)c1cc2cccnc2n(Cc2ccccc2)c1=O | -50.7
CC[C@H]1CN2CCC1C[C@@H]2[C@@H](O)c1ccnc2ccc(OC)cc12 (stereo not given in full) | -78.2*!
CCN1CCOCC12CCN(c1nccc(C(F)(F)F)n1)CC2 | 68.6
Cc1ccc(F)cc1NC(=O)c1c(O)c2cccnc2n(Cc2ccccc2)c1=O | 67.8
COc1ccc(C(=O)c2c(C)n(CCN3CCOCC3)c3cc(I)ccc23)cc1 | 7.4
COc1c[nH]c(CN2C[C@H]3C[C@H](O)[C@H](O)C[C@H]3C2)cc1=O | 122.0
O=C(NCc1ccco1)c1cc2cccnc2n(Cc2ccc(F)cc2)c1=O | -95.0*
c1ccc(CN2CCOCC3(CCN(Cc4ccco4)C3)C2)nc1 (stereo not given) | 29.2
Cc1ccc(CN2CCOC3C(COc4ncccn4)CCC32)o1 (stereo not given) | 6.5
COCCN1CCN(C)C2(CCN(Cc3ccncc3)CC2)C1=O | -22.4
O=C(NCc1ccc(Cl)cc1)c1cc2cccnc2n(Cc2ccccc2F)c1=O | 107.9
Cc1ccc(NC(=O)c2c(O)c3cccnc3n(Cc3ccccc3)c2=O)c(C)c1 | 45.1
COC[C@@]12COC[C@@H]1CN(Cc1ccc3ccccc3n1)C2 | -40.9
COCCCNC(=O)c1cc2cccnc2n(Cc2ccc(F)cc2)c1=O | -9.2
Fc1cnc(N2CCC3(CCCN3CC3CC3)CC2)nc1 | 3.8
C[C@]12CC/C(=N\OCCN)C[C@@H]1C(=O)C[C@@H]1[C@@H]2CC[C@]2(C)C(=O)CC[C@@H]12 | -33.6
O=C(NC1CCCCCCCCCCC1)c1cc2cccnc2n(Cc2ccc(Cl)cc2)c1=O | -41.5
C[C@@H]1C[C@@H]2CN(Cc3ccncc3)C[C@@H]2O1 | -6.1
CCN1C[C@H]2CN(c3cc(OC)ncn3)CCC[C@]2(C(=O)O)C1 | 97.8
CN1Cc2ccccc2[C@@H]2c3cccc4[nH]cc(c34)C[C@H]21 | -78.1*
C[C@]12CCC3C(CC[C@]4(O)C[C@@H](O)CC[C@]34C=O)[C@@]1(O)CCC2C1=CC(=O)OC1 (stereo not given in full) | -83.6*!
COc1c(C)cc(C(=O)C2CCCNC2)cc1C (stereo not given) | 4.9
SMILES | Tgondii IFNg
CC(=O)OC1CC[C@@]2(C)C(CCC3C2CC[C@]2(C)C(C4=CC(=O)OC4)C(OC(C)=O)CC32O)C1 (stereo not given in full) | -79.6*
Cc1cnc(N2CCC3C(C[C@@H](CN(C)C)N3C)C2)nc1 (stereo not given in full) | 0.6
C#C[C@]1(O)CC[C@H]2[C@@H]3CCC4=CC(=O)CC[C@]4(C)[C@H]3CC[C@@]21C | -16.4
c1ccc([C@H]2CN(Cc3ccccn3)[C@@H]3C4CCN(CC4)[C@H]23)cc1 | -0.8
CCC1(O)C(=O)OCc2c1cc1n(c2=O)Cc2cc3ccccc3nc2-1 (stereo not given) | -106.1*
CN(C)C(=O)CN1CCO[C@H]2CN(c3ncc(F)cn3)C[C@@H]21 | 2.2
CCN(CC)CCCC(C)NC(=O)c1cc2cccnc2n(Cc2ccccc2)c1=O (stereo not given) | 41.1
Cc1cccc(CN2C[C@H]3OCCN(CC4CCCO4)[C@H]3C2)n1 (stereo not given in full) | 0.9
CC(C)[C@@]1(NC(=O)[C@@H]2C[C@@H]3c4cccc5[nH]cc(c45)C[C@H]3N(C)C2)O[C@@]2(O)[C@@H]3CCCN3C(=O)[C@H](Cc3ccccc3)N2C1=O | -65.9
C[C@@H]1O[C@@H](O[C@H]2C[C@@H](O)[C@]3(CO)[C@H]4[C@H](O)C[C@]5(C)[C@@H](C6COC(=O)C6)CC[C@]5(O)[C@@H]4CC[C@]3(O)C2)[C@H](O)[C@H](O)[C@H]1O (stereo not given in full) | -99.1*
CCOc1c(CNCCc2c[nH]c3ccccc23)cccc1OC | -44.5
CCCN1C(=O)C(C(=O)/C=C/c2ccc(C)cc2)C2c3ccccc3OC13CCCCC23 (stereo not given) | 4.0
O=C1[C@H]2CCN(Cc3ccccn3)C[C@H]2OCCN1c1ccsc1 | -7.1
Cc1nocc1C(=O)N1CCC2(CC1)COCCN2CCN(C)C | 54.9
COc1ccc(C2=NCC(=O)N(Cc3nc(-c4ccccc4)oc3C)c3sc4c(c32)CCCC4)cc1 | -87.0*
O=C(c1ccno1)N1C[C@@H]2CCN[C@@H]2C1 | 12.8
C=CC1CN2CCC1CC2[C@@H](OC(=O)c1ccc(OC)cc1)c1ccnc2ccccc12 (stereo not given in full) | 0.5
OCc1ccccc1-c1ccc2c(c1)CNCC2 | -14.3
FC(F)(F)c1cccc(-c2cccc3c2CCNC3)n1 | 0.7
CN1C(=O)COc2c(C(=O)NC3CN4CCC3CC4)cc(Cl)cc21 (stereo not given) | 10.1
COCCN(Cc1sccc1C)C(=O)c1c(C)n(C)c2ccc(OC)cc12 | -30.3
COc1ccccc1CNC(=O)c1cc2cccnc2n(Cc2ccc(F)cc2)c1=O | 92.4
CC[C@@]1(O)C(=O)OCc2c1cc1n(c2=O)Cc2cc3ccccc3nc2-1 | -88.3*
Cc1ccc(NC(=O)c2c(O)c3cccnc3n(Cc3ccccc3)c2=O)cc1 | 314.5
CCC1CN(Cc2c(OC)ccc(F)c2F)CCN1C(C)C (stereo not given) | 3.8
SMILES | Tgondii IFNg
Cc1cccc(NC(=O)c2c(O)c3cccnc3n(Cc3ccccc3)c2=O)c1C | 14.9
Cc1cc(Cl)ccc1OCC(=O)O | 10.3
CN(C)CCN1CCN(CC2CC2)c2ncccc2C1 | -1.1
Cc1ccc(-c2nccn2CCc2cnc[nH]2)c(C)c1F | -2.7
NC(=O)C[S@@](=O)C(c1ccccc1)c1ccccc1 | 9.0
Cc1ccc(CN2CCN3CC(OCc4cccnc4)CC3C2)s1 (stereo not given) | -4.1
CCCc1nc(-c2ccccn2)nc(OC(=O)N(C)C)c1Cc1c(F)cccc1Cl | -98.5*
CO[C@H]1CCN(C(=O)c2cccc(C)n2)[C@H]2CN(CC3CC3)C[C@@H]12 | 61.4
CNc1ccccc1C(=O)O | -4.5
CC(=O)OC[C@]12CCC(C)=C[C@H]1O[C@@H]1[C@H](O)[C@@H](OC(C)=O)[C@@]2(C)[C@@]12CO2 | -81.1*
Cc1noc(C)c1CN1CC2CC(C1)N(Cc1ccco1)C2 (stereo not given) | -13.0
C=CCN1CC[C@@H]2[C@@H]1CCN2c1cccc(C)n1 | 2.0
Cc1cccnc1CN1CC[C@@H]2OCCN(S(=O)(=O)C3CC3)[C@@H]2C1 | -9.1
O=C(NCc1cccs1)c1c(O)c2cccnc2n(Cc2ccccc2)c1=O | -110.5*
O=C(Nc1ccccc1Cl)c1c(O)c2cccnc2n(Cc2ccccc2)c1=O | 24.8
O=C(Nc1ccccc1C(F)(F)F)c1cc2cccnc2n(Cc2ccc(Cl)cc2)c1=O | 37.8
Cn1cccc1CN1CC2(CCN(C(=O)c3cccnc3)C2)C1 | -2.6
c1ccc(CN2C[C@H]3OCCN(CC4CCCO4)[C@H]3C2)nc1 (stereo not given in full) | 37.6
CCN(CC)c1ccc(NC(=O)c2cc3cccnc3n(Cc3ccc(F)cc3)c2=O)c(C)c1 | 216.2
